# Where “and” joins values, the source holds several entries; their conditions need not be identical. Equal entries are not always repeated. Records with an inconclusive call do not appear. Some compounds were tested as several samples or in several runs, with calls that do not always agree. The list shows a part of the results. Calls of active or inactive are those of the source. Cut-off read from the data, not from the text of the source, unless noted: active = percent of DMSO control GFP below about 86%; inactive = the rest, inconclusive results apart.
# Legend:
# [1] = rapamycin-like changes in RPL19A-GFP expression – cell-based, S. cerevisiae, multiplex flow cytometry, primary screen (AID 1862);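 note: lower values mimic rapamycin by blocking the RPL19A rise seen in DMSO cells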; conditions: S. cerevisiae RPL19A-GFP strain, flow cytometry fluorescence, 3 h; at 10 µM; stronger effect = lower value
# [2] = TOR pathway GLN3 branch reporter MEP2-GFP changes – S. cerevisiae, multiplex flow cytometry, primary screen (AID 1867;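 active = GFP response, as percent of the DMSO control, above the screen-wide mean plus 3 SD, about 139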;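 note: median GFP channel fluorescence of barcode-gated MEP2-GFP cells measured by flow cytometry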); conditions: S. cerevisiae MEP2-GFP strain, 3 h, at 10 µM, stronger effect = higher value, 100% means same as DMSO wells
# [3] = TOR pathway RTG branch CIT2 reporter changes – S. cerevisiae, GFP fusion, multiplex flow cytometry, primary screen (AID 1870;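 active = percent response above a set limit, the screen-wide mean plus 3 SD, cut at about 130% in these data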;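 note: barcoded CIT2-GFP strain pooled with four other GFP strains with rapamycin as positive control; median GFP fluorescence per well over plate mean of DMSO wells so 100% = DMSO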); conditions: S. cerevisiae CIT2-GFP expression, 3 h, at 10 µM, stronger effect = higher value
# [4] = TOR pathway LAP4-GFP level changes – S. cerevisiae, multiplex flow cytometry, primary screen (AID 1873;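 active = GFP signal, as percent of the solvent control, above the screen mean plus 3 SD, about 149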); conditions: S. cerevisiae LAP4-GFP expression, 3 h, at 10 µM, stronger effect = higher value
# [5] = yeast AGP1-GFP level changes, GLN3 branch – cell-based, multiplex flow cytometry, S. cerevisiae, primary screen (AID 1887;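 active = GFP signal above the screen-wide mean plus 3 SD, that is over about 124.5% of the solvent control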;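 note: AGP1-GFP fusion strain of S. cerevisiae within a five-strain barcoded multiplex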); conditions: 3 h, at 10 µM, stronger effect = higher value
# [6] = hit retest on RPL19A-GFP reporter strain – cell-based, S. cerevisiae, flow cytometry, cherry picks, mother/daughter gates, confirmation (AID 2270;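 active = GFP response below 50% of the DMSO control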); conditions: 3 h, at 10 µM, stronger effect = lower value, 100 = same GFP as DMSO wells
# [7] = yeast TOR pathway reporter LAP4-GFP change – cell-based, cherry picks, flow cytometry, mother/daughter gates, confirmation (AID 2271;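 active = GFP response above 150% of the DMSO control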;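 note: ratio of sample to DMSO plate mean so 100% equals DMSO level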); conditions: S. cerevisiae LAP4-GFP strain, 3 h, at 10 µM, stronger effect = higher value, 100 means same as DMSO control
# [8] = TOR pathway reporter MEP2-GFP, retest of hits – S. cerevisiae, flow cytometry GFP, cherry picks, confirmation (AID 2272;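 active = GFP response above 150% of the DMSO control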;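 note: ratio of well signal to plate DMSO mean so 100% equals DMSO level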); conditions: S. cerevisiae MEP2-GFP strain, 3 h, at 10 µM, stronger effect = higher value
# [9] = TOR pathway CIT2 reporter hit retest – S. cerevisiae, GFP fusion, cherry picks, mother/daughter gates, confirmation (AID 2274;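 active = GFP response above 150% of the DMSO level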); conditions: S. cerevisiae CIT2-GFP strain, flow cytometry, 3 h, at 10 µM, stronger effect = higher value
# [10] = reduced mouse 2C T cell binding to pMHC/ICAM-1 vesicles – MLPCN validation set, flow cytometry, LFA-1/ICAM-1 modulator project, pilot screen (AID 2523;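 active = response below a set limit, under 55% cells CD8-positive and vesicle-bound, and CD8 cells' 90th-percentile brightness under 279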;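 for vesicle binding response: mean PE anti-B7-1 fluorescence of CD8+ cells relative to row control; 100% = QL9-loaded vesicles with DMSO vehicle in the same plate row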); conditions: 2C mouse CD8+ T cells, at 7 µM, stronger effect = lower value; double positive events: measured here: CD8+/vesicle+ event percentage
# [11] = interference with biotin-avidin bead interaction – biochemical, flow cytometry, bead-based, counter-screen for RGS protein interaction modulators (AID 1783;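 active = inhibition above 50%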;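 note: median green fluorescence of gated singlet beads compared with DMSO control wells; 0% = DMSO wells and 100% = complete loss of bead fluorescence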); conditions: streptavidin beads, fluorescein-biotin binding; at 10 µM, stronger effect = higher value
# [12] = target: Guanine nucleotide-binding protein G(o) subunit alpha (Homo sapiens) (UniProt P09471); experiment: retest of RGS8-Galphao interaction hits – biochemical, multiplexed bead flow cytometry, single concentration, confirmation (AID 1836; in the data active = binding response below about 72% or above about 130%; inactive = in between;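 note: Galphao activated as GDP AlF4 complex before binding bead RGS8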); conditions: bead-based flow cytometry RGS8-Galphao binding, fluorescence; at 10 µM; actives lie on both sides
# Chain of Guanine nucleotide-binding protein G(o) subunit alpha (Homo sapiens) (P09471 whole entry, looked up): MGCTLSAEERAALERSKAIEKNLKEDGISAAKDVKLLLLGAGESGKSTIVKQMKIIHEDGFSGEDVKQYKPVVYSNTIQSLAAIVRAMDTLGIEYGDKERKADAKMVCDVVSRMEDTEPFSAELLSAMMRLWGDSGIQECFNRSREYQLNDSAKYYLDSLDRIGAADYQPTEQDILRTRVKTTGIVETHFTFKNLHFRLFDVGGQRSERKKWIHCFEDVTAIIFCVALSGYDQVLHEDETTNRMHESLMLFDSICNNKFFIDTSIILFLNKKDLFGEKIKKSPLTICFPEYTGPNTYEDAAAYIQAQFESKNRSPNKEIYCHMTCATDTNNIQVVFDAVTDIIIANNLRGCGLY
# [13] = target: Guanine nucleotide-binding protein G(o) subunit alpha (Homo sapiens) (UniProt P09471); experiment: retest of RGS7-Galphao interaction hits – biochemical, multiplexed bead flow cytometry, single concentration, confirmation (AID 1837; in the data active = response below about 75% or above about 130%; inactive = in between;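 note: fluorescent Galphao activated with GDP and aluminum fluoride binding bead-coupled RGS7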); conditions: bead-based flow cytometry RGS7-Galphao binding; at 10 µM; actives lie on both sides
# [14] = target: Regulator of G-protein signaling 16 (Homo sapiens) + Guanine nucleotide-binding protein G(o) subunit alpha (Homo sapiens) (UniProt O15492+P09471); experiment: RGS16 and Galphao interaction regulators – biochemical, single concentration, multiplexed bead flow cytometry, confirmation (AID 1838; in the data active = response below about 74% or above about 130%; inactive = in between;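 note: Galphao activated as the GDP aluminium fluoride complex binding bead-coupled RGS16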); conditions: bead-based flow cytometry, at 10 µM, actives lie on both sides
# Chain of Regulator of G-protein signaling 16 (Homo sapiens) + Guanine nucleotide-binding protein G(o) subunit alpha (Homo sapiens) (O15492 whole entry, looked up): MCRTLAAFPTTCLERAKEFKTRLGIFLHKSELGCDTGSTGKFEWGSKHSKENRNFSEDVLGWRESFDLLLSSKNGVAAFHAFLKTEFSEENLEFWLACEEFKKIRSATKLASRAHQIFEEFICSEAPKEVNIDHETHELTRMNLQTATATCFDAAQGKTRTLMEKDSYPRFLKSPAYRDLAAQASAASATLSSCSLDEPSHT
# Chain of Regulator of G-protein signaling 16 (Homo sapiens) + Guanine nucleotide-binding protein G(o) subunit alpha (Homo sapiens) (P09471 whole entry, looked up): as the sequence (P09471 whole entry, looked up) above
# [15] = target: Guanine nucleotide-binding protein G(o) subunit alpha (Homo sapiens) (UniProt P09471); experiment: RGS4 and Galphao interaction regulators – biochemical, single concentration, multiplexed bead flow cytometry, confirmation (AID 1840; in the data active = binding response below about 74% or above about 130%; inactive = in between); conditions: at 10 µM, actives lie on both sides
# [16] = target: Guanine nucleotide-binding protein G(o) subunit alpha (Homo sapiens) + Regulator of G-protein signaling 19 (Homo sapiens) (UniProt P09471+P49795); experiment: RGS19 interaction with Gαo, hit retest – biochemical, single point, multiplexed bead flow cytometry, confirmation (AID 1841; in the data active = response below about 50% or above about 160%; inactive = in between;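 note: 100% = no compound control and 0% = blank background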); conditions: bead-based flow cytometry RGS19-Galphao binding; at 10 µM; actives lie on both sides
# Chain of Guanine nucleotide-binding protein G(o) subunit alpha (Homo sapiens) + Regulator of G-protein signaling 19 (Homo sapiens) (P09471 whole entry, looked up): as above
# Chain of Guanine nucleotide-binding protein G(o) subunit alpha (Homo sapiens) + Regulator of G-protein signaling 19 (Homo sapiens) (P49795 whole entry, looked up): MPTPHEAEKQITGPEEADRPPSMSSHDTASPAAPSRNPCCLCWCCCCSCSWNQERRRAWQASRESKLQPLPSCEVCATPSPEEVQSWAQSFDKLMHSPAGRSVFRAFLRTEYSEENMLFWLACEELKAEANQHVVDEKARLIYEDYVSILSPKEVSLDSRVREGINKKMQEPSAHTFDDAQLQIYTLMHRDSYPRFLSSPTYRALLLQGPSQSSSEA
# [17] = measured here: daughter cell gate
# [18] = measured here: mother cell gate
# [19] = measured here: daughter cell gate response
# [20] = measured here: mother cell gate response
structure (smiles),measurement,setting,value
CS(=O)(=O)Nc1cccc(C(=O)CC2(O)C(=O)Nc3ccc(Br)cc32)c1 (stereo not given),percent of DMSO control GFP,[1],85.9% (inactive)
same,GFP response vs DMSO,[2],150% (active)
same,percent response of DMSO control,[3],142% (active)
same,GFP response vs DMSO,[4],139% (inactive)
same,"GFP response, % of DMSO",[5],129% (active)
same,GFP response vs DMSO,[6],101% (inactive)
same,GFP response vs DMSO,[6]; [17],92.4%
same,GFP response vs DMSO,[6]; [18],96.2%
same,GFP response relative to DMSO,[7],98.2% (inactive)
same,GFP response relative to DMSO,[7]; [19],95.9%
same,GFP response relative to DMSO,[7]; [20],96.2%
same,GFP response vs DMSO,[8],99% (inactive)
same,"GFP response, % of DMSO",[9],100% (inactive)
same,"GFP response, % of DMSO",[9]; [17],90.2%
same,"GFP response, % of DMSO",[9]; [18],90.7%
same,double positive events,[10],57.6%
same,vesicle binding response,[10],34.1% (inactive)
O=C(Nc1ccccc1)OCc1cc(-c2ccc(Cl)cc2)on1,inhibition,[11],2.5% (inactive)
same,binding response (% of control),[12],107% (inactive)
same,response (percent of control binding),[13],88.4% (inactive)
same,response (% of control binding),[14],107% (inactive)
same,binding response (% of control),[15],93.7% (inactive)
same,response (percent of control binding),[16],55.4% (inactive)
CN(C)CCCN1c2ccccc2Sc2ccc(Cl)cc21,percent of DMSO control GFP,[1],84.9% (active) and 109% (inactive)
same,GFP response vs DMSO,[2],148% (active) and 129% (inactive)
same,percent response of DMSO control,[3],88.6% (inactive) and 116% (inactive)
same,GFP response vs DMSO,[4],83.1% (inactive) and 94.1% (inactive)
same,"GFP response, % of DMSO",[5],91.5% (inactive) and 115% (inactive)
same,GFP response vs DMSO,[6],101% (inactive)
same,GFP response vs DMSO,[6]; [17],101%
same,GFP response vs DMSO,[6]; [18],102%
same,GFP response relative to DMSO,[7],95% (inactive)
same,GFP response relative to DMSO,[7]; [19],100%
same,GFP response relative to DMSO,[7]; [20],97.2%
same,GFP response vs DMSO,[8],100% (inactive)
same,"GFP response, % of DMSO",[9],106% (inactive)
same,"GFP response, % of DMSO",[9]; [17],103%
same,"GFP response, % of DMSO",[9]; [18],107%
same,double positive events,[10],64.9% and 70.6%
same,vesicle binding response,[10],163% (inactive) and 432% (inactive)
NS(=O)(=O)c1cc2c(cc1C(F)(F)F)NC(Cc1ccccc1)NS2(=O)=O (stereo not given),percent of DMSO control GFP,[1],89.8% (inactive)
same,GFP response vs DMSO,[2],140% (active)
same,percent response of DMSO control,[3],106% (inactive)
same,GFP response vs DMSO,[4],82.5% (inactive)
same,"GFP response, % of DMSO",[5],90.8% (inactive)
same,GFP response vs DMSO,[6],95% (inactive)
same,GFP response vs DMSO,[6]; [17],96%
same,GFP response vs DMSO,[6]; [18],97.1%
same,GFP response relative to DMSO,[7],97.7% (inactive)
same,GFP response relative to DMSO,[7]; [19],96.5%
same,GFP response relative to DMSO,[7]; [20],97.5%
same,GFP response vs DMSO,[8],97.5% (inactive)
same,"GFP response, % of DMSO",[9],102% (inactive)
same,"GFP response, % of DMSO",[9]; [17],104%
same,"GFP response, % of DMSO",[9]; [18],104%
same,double positive events,[10],64.3%
same,vesicle binding response,[10],176% (inactive)
C#C[C@]1(O)CC[C@H]2[C@@H]3CCC4=CC(=O)CC[C@@H]4[C@H]3CC[C@@]21CC,percent of DMSO control GFP,[1],96.3% (inactive)
same,GFP response vs DMSO,[2],96.6% (inactive)
same,percent response of DMSO control,[3],97.7% (inactive)
same,GFP response vs DMSO,[4],107% (inactive)
same,"GFP response, % of DMSO",[5],103% (inactive)
same,GFP response vs DMSO,[6],101% (inactive)
same,GFP response vs DMSO,[6]; [17],98.7%
same,GFP response vs DMSO,[6]; [18],101%
same,GFP response relative to DMSO,[7],101% (inactive)
same,GFP response relative to DMSO,[7]; [19],102%
same,GFP response relative to DMSO,[7]; [20],103%
same,GFP response vs DMSO,[8],95.7% (inactive)
same,"GFP response, % of DMSO",[9],102% (inactive)
same,"GFP response, % of DMSO",[9]; [17],99.7%
same,"GFP response, % of DMSO",[9]; [18],102%
same,double positive events,[10],62.5%
same,vesicle binding response,[10],142% (inactive)
CCCOc1ccc(Cc2c(Cl)nc(SC)nc2NC)cc1,inhibition,[11],-0.2% (inactive)
same,binding response (% of control),[12],102% (inactive)
same,response (percent of control binding),[13],94.9% (inactive)
same,response (% of control binding),[14],99.9% (inactive)
same,binding response (% of control),[15],101% (inactive)
same,response (percent of control binding),[16],67.1% (inactive)

# From PubChem BioAssay
